The values that follow come from PubChem BioAssay (Tox21).

Inconclusive results are not listed. Entries that show only a call come without a potency. Values without a mark were called inactive. Activity calls are given as the source filed them. Calls come from the whole dose curve; as a rule, active = well fitted cell-killing curve with a large enough effect in the repeat runs; inconclusive = weak or mixed curves, or effect the other way; inactive = flat fitted curve, though single readings scatter. Where a SMILES comes first, the peptide text is derived from it. [ ]: non-standard residue; d: D form. pGlu = O=C1CC[C@@H](C(=O)O)N1

A short description of the assay: qHTS RealTime-Glo MT Cell Viability Assay in HEK293 cells - 0 hour (AID 1224880). Note: top concentration of the series differs between compounds; nearly all actives have a fitted effect of over 45% in size. The following applies: RealTime-Glo luminescence; series mostly up to 76.8 µM. The source says:
U.S. Tox21 Program National Center for Advancing Translational Sciences [NCATS] NIH Chemical Genomics Center [NCGC] U.S. Environmental Protection Agency [EPA] National Institutes of Environmental Health Sciences [NIEHS] National Toxicology Program [NTP] U.S. Food and Drug Administration [FDA] Tox21 Assay Overview: Measure of cell viability is critical in the cell-base assay. Analysis of cell viability is necessary for the characterization of cell responses to cytotoxic drugs and environmental stress. A RealTime-Glo MT Cell Viability Assay to monitor cell viability in real time of continues cell culture during 40 hours of compound treatment was used to screen Tox21 10K library compounds in Hek293 cells. The RealTime-Glo MT Cell Viability Assay is a nonlytic, homogeneous, bioluminescent method to measure cell viability in real time using a simple, plate-based method. The assay involves adding NanoLuc luciferase and a cell-permeant prosubstrate to cells in culture. Viable cells reduce the proprietary prosubstrate to generate a substrate for NanoLuc luciferase. This substrate diffuses from cells into the surrounding culture medium, where it is rapidly used by the NanoLuc Enzyme to produce a luminescent signal. The signal correlates with the number of viable cells, making the assay well suited for cytotoxicity studies.
Tox21 Assay Protocol Summary: The mixture of Hek293 cell suspension and reagents were dispensed at 600cells/6 ul/well in 1536-well tissue culture treated black solid bottom plates using a Multidrop dispenser. After the assay plates were incubated at a 37 C/5% CO2 incubator for 5 hours, 23 nL of compounds dissolved in DMSO, positive and negative controls was transferred to the assay plate by a pintool work station. The plates were incubated at 37 C for 40 hours. The luminescence intensity were measured at 0h, 8h, 16h, 24h, 32h and 40h time points using ViewLux plate reader during compound treatment.
For orientation: Quantitative high-throughput screening tests each substance at several concentrations.
`NC(=O)N1c2ccccc2CC(=O)c2ccccc21`: the Potency entry was “inactive”.

Consider `CC(C)CCCO`, for which the Potency entry was “inactive”. As to `Cc1ccc(C(=O)c2ccc(CC(=O)O)n2C)cc1`, the Potency result is “inactive”. Still for that read-out and setting: for `CC1=CC(=O)[C@H]2C[C@@H]1C2(C)C` the value was “inactive”. Consider `O=C(O)CCSCCC(=O)O`, for which the Potency result is “inactive”. With `O=C(O)CC(C(=O)O)S(=O)(=O)O` (stereo not given), the Potency entry is “inactive”. On to `CC(C)C[C@@H](N)C(=O)O`, for which the activity change, negative = cytotoxicity is 5.62% [at 15.8 µM]. With `CC[C@H]1OC(=O)[C@H](C)[C@@H](O[C@H]2C[C@@](C)(OC)[C@@H](O)[C@H](C)O2)[C@H](C)[C@@H](O[C@@H]2O[C@H](C)C[C@H](N(C)C)[C@H]2O)[C@](C)(OC)C[C@@H](C)C(=O)[C@H](C)[C@@H](O)[C@]1(C)O`, the Potency entry is “inactive”. On the same count and under the same terms, for `CCOC(=O)COC(=O)c1ccccc1C(=O)OCC` the value was “inactive”; for `O=S(=O)(O)c1cccc(S(=O)(=O)O)c1`, “inactive”. Take `[O-][n+]1cccc(CO)c1`: the Potency entry was “inactive”.

With `Nc1ccn([C@@H]2O[C@H](CO)[C@@H](O)C2O)c(=O)n1` (stereo not given in full), the Potency result is “inactive”. As for `Cc1ccc(C(=O)Nc2ccc(S(=O)(=O)O)c3cc(S(=O)(=O)O)cc(S(=O)(=O)O)c23)cc1NC(=O)c1cccc(NC(=O)Nc2cccc(C(=O)Nc3cc(C(=O)Nc4ccc(S(=O)(=O)O)c5cc(S(=O)(=O)O)cc(S(=O)(=O)O)c45)ccc3C)c2)c1`, the Potency entry was “inactive”. The same measure, in the same setting: for `O=[N+]([O-])c1cncn1CCN1CCOCC1` the value was “inactive”; for `CCN(CC#N)c1cccc(C)c1`, “inactive”; for `O=C(O)CCCC[P+](c1ccccc1)(c1ccccc1)c1ccccc1`, “inactive”. As to `C[N+](C)(C)CCCCCCCCCC[N+](C)(C)C`, the Potency result was “inactive”. As to `CCCCCCCCCC[N+](C)(C)[O-]`, the Potency entry was “inactive”. Still for that read-out and setting: the same measure for `Nc1ccn([C@@H]2O[C@H](CO)[C@@H](O)C2(F)F)c(=O)n1`: “inactive”; for `CN(C)C(=O)Oc1ccc[n+](C)c1`: “inactive”; for `c1ccc(Cc2ccccc2)cc1`: “inactive”. Same read-out and setting: the same measure for `CC1=NN(c2cc(S(=O)(=O)O)ccc2Cl)C(=O)C1N=Nc1ccccc1` (stereo not given): “inactive”; for `NCCCC(N)(C(=O)O)C(F)F` (stereo not given): “inactive”; for `CC1=C(C/C=C(\C)CCC[C@H](C)CCC[C@H](C)CCCC(C)C)C(=O)c2ccccc2C1=O`: “inactive”. The same measure, in the same setting: for `COCCOCC(OC)OC` the value was “inactive”; for `CC(C)c1ccc2ncccc2c1`, “inactive”.

On to `CC(C)(C)C(=O)Oc1ccc(S(=O)(=O)Nc2ccccc2C(=O)NCC(=O)O)cc1`, for which the Potency result was “inactive”. The same measure, in the same setting: the same measure for `Nc1ccn([C@@H]2O[C@H](CO)[C@@H](O)[C@@H]2O)c(=O)n1`: “inactive”. Same read-out and setting: for `CN1C(C)(C)CC(O)CC1(C)C` the value was “inactive”; for `O=C(CO)[C@@H](O)[C@H](O)[C@H](O)CO`, “inactive”. In the case of `CCCCCCCC1CCCC1=O` (stereo not given), the Potency entry was “inactive”.

In the case of `CNC(=O)Nc1ccc(Cl)c(Cl)c1`, the Potency result was “inactive”.

Regarding `CCCC(C)C(=O)OCC` (stereo not given), the Potency result was “inactive”.

For the compound `CCNC(=O)[C@@H]1CCCN1C(=O)[C@H](CCCN=C(N)N)NC(=O)[C@H](CC(C)C)NC(=O)CNC(=O)[C@H](Cc1ccc(O)cc1)NC(=O)[C@H](CO)NC(=O)[C@H](Cc1c[nH]c2ccccc12)NC(=O)[C@H](Cc1cnc[nH]1)NC(=O)[C@@H]1CCC(=O)N1` ([pGlu]HWSYGLRP-NHEt), the Potency entry was “inactive”. On to `NC(=O)Cc1cccc2ccccc12`, for which the Potency entry is “inactive”.

For `Nc1ccncc1N`, the Potency result is “inactive”. For the compound `Cc1nc(C2CCCCC2)c(-c2ccc(S(N)(=O)=O)c(F)c2)o1`, the Potency entry is “inactive”. As to `CCN[C@H]1C[C@H](C)S(=O)(=O)c2sc(S(N)(=O)=O)cc21`, the Potency entry is “inactive”. In the case of `CN1CCC(=C2c3ccccc3CCc3cccnc32)CC1`, the Potency result is “inactive”. For `CC(=O)c1ccccc1[N+](=O)[O-]`, the Potency entry is “inactive”.
